Compound activity as filed in PubChem.
Pf growth 48h: inhibits P. falciparum growth in the first generation, 48 h; P. falciparum luciferase growth in erythrocytes, 48 h; Potency, µM (top dose mostly 28.7 µM), usual class: inhibitors; 310,000 tested, 5.9% active
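First compound was added to culture medium, then infected red cells at 0.1% parasitemia and 2% hematocrit (final). After incubation at 37 C under 5% CO2, luciferase detection reagent was dispensed and light output recorded.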
NS1 function inh: blocks influenza NS1 protein function; AID 2326; 270,000 tested, 0.4% active; Potency, µM (series often up to 46.1 µM); calls by dose curve; also: actives are rising curves; nearly all actives have a fitted effect of over 50% in size
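Compounds were scored for reversing the slow growth caused by influenza A NS1 in S. cerevisiae, measured by optical density at 600 nm. Assay medium contained 2% galactose at pH 6.0; NS1-free yeast of the same strain were the positive control.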
Cycloheximide cs: counter-screen hit for Shiga toxin inhibitors, cycloheximide; cell reporter, cycloheximide protein synthesis inhibition counterscreen; max response, %; 300,000 tested, 12% active; AID 2314; in the data active = max response mostly above about 13%, no sharp cut-off; inactive = mostly below about 14%; also: read at 38.3 µM for the half of the compounds with a filed dose
FBPA Giardia inh: blocks Giardia fructose-bisphosphate aldolase activity | AID 2451 | 290,000 tested, 0.71% active | Potency, µM (top dose mostly 59.6 µM), usual class: inhibitors | purified Giardia FBPA; also: nearly all actives have a fitted effect of over 55% in size
Target sequence (A8B2U2 whole entry, looked up): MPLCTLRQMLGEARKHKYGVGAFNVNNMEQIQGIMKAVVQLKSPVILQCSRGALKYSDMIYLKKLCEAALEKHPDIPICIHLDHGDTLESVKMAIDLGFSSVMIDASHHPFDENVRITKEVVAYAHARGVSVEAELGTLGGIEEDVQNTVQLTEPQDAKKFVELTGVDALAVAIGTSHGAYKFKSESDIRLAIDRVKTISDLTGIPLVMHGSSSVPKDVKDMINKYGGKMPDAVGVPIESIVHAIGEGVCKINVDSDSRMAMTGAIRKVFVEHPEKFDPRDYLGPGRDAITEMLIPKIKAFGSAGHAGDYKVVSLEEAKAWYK
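40 nM FBPA preincubated 10 min at RT with compound (up to 57.5 uM final), then substrate plus GAPDH/TPI/NAD/arsenate coupling and diaphorase/resazurin added. Fluorescence read after 20 min at RT, 525/598 nm.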
Pf growth 96h: P. falciparum growth inhibition at 96 hour, primary screen for plastid delayed-death inhibitors. P. falciparum luciferase reporter growth, 96 h. Potency, µM (series often up to 28.7 µM), actives largely listed as inhibitors. 320,000 tested, 6.9% active
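Readout is luminescence from an integrated firefly luciferase in P. falciparum. Red cells, 2% hematocrit and 0.05% parasitemia final, were cultured with compound through two parasite generations (96 hours) at 37 C, 5% CO2.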
Shiga toxin inh: inhibitors of Shiga toxin in Vero cells; Vero cells, Shiga toxin protein synthesis inhibition reporter; inhibition, % at 38.7 µM; 290,000 tested, 9.2% active; AID 2315; in the data active = inhibition mostly above about 28%, no sharp cut-off; inactive = mostly below about 43%
Hits are given with their value; - = inactive; ? = inconclusive; . = no result shown; + = active, no number; [ ] = remark or other dose. This is a sample that favours compounds with a hit; in the whole collection about 21% have one here. Unless noted, calls follow the shape of the dose curve; as a rule, active = well fitted curve in the direction sought with a large enough effect; inconclusive = small, poorly fitted or top-dose-only effect, or another doubt; inactive = no such curve, though single readings can be large; an effect the other way counts as inactive or inconclusive.

SMILES | Pf growth 48h | NS1 function inh | Cycloheximide cs | FBPA Giardia inh | Pf growth 96h | Shiga toxin inh
O=C(Nc1ccc(NC(=O)c2ccco2)nc1)c1cccc(F)c1 | - | - | 40 | - | - | 82
O=C(C1CC1)N1CCC(c2nc(-c3ccc(S(=O)(=O)N4CCCC4)cc3)no2)CC1 | . | - | - | - | ? | -
CC(=O)Nc1ccc(OC(=O)N2CCCCC2)cc1 | - | - | 12 | - | ? | -
Cc1ccc(C(C)(C)NC(=O)C2CCC(=O)N(C3CCCCCC3)C2)cc1 (stereo not drawn) | - | - | 42 | - | - | 86
CN(C)c1ccc(/C=N\Nc2nc(-c3ccccc3)cc(=O)[nH]2)cc1 | 2.3µM | - | - | - | 2.3µM | -
O=C(Cc1ccccc1)N/N=C/c1cc2c(cc1Cl)OCO2 | - | - | 35.0 | - | - | 84.7
Cn1ccc(C(=O)N/N=C/c2ccncc2)n1 | - | - | 32 | - | - | 28
CCN1CCN(C(CNS(=O)(=O)c2ccc(OC)c(C)c2)c2cccnc2)CC1 (stereo not drawn) | - | - | - | . | 15µM | -
COc1ccccc1-c1ccc(SCc2cccc(C)c2)nn1 | 10µM | . | 23 | - | 12µM | -
CC(=O)C1CCN(Cc2ccccc2)CC1 | . | - | - | - | - | -
Cc1ccsc1/C=N/NC(=O)C1CC(=O)N(c2ccccc2)C1 (stereo not drawn) | - | - | - | - | - | -
O=C(Nc1ncccn1)c1cc(-c2cccc(Br)c2)nc2ccccc12 | ? | - | - | - | 1.7µM | -
COc1ccc(-c2nn(-c3ccccc3)cc2C(=O)O)cc1N | ? | ? | - | - | ? | -
Cc1ccccc1-c1nnc(SCC(=O)NC2CCCC2)n1C | - | . | . | . | - | .
O=S(=O)(Nc1cc(Sc2cccc3cccnc23)c(O)c2ccccc12)c1ccc(F)cc1 | 2.6µM | - | 24 | 1.1µM | - | +
Cc1ccc(-c2cc(C(=O)NC3=NCCS3)c3ccccc3n2)cc1C | ? | - | 18 | - | 2.1µM | -
COCCn1c(=S)[nH]c2cc(C(=O)N3CCN(c4cccc(Cl)c4)CC3)ccc2c1=O | - | - | - | - | 12µM | -
Cc1ccc(C23CC4CC(CC(C(=O)NC(C)C(=O)O)(C4)C2)C3)cc1 (stereo not drawn) | - | - | - | - | - | -
COc1ccc(NC(=O)CSCC(=O)N=c2sccn2C)cc1 | - | - | - | . | - | -
CCN(CC)C(=O)CSC1=N/C(=C/c2ccco2)C(=O)N1c1ccc(OC)c(Cl)c1 | ? | - | - | - | ? | -
O=C(N/N=C/c1ccccc1OC(=O)N1CCOCC1)c1cccs1 | - | . | 35.1 | - | ? | -
NS(=O)(=O)c1cccc(NS(=O)(=O)c2ccc3ccccc3c2)c1 | - | - | - | - | - | -
CCCC[C@H](NC(C)=O)C(=O)N[C@@H](CCC(=O)O)C(=O)N[C@@H](Cc1cnc[nH]1)C(=O)N[C@H](Cc1ccccc1)C(=O)N[C@@H](CCCN=C(N)N)C(=O)N[C@H](Cc1c[nH]c2ccccc12)C(=O)NCC(N)=O | . | . | - | - | . | -
Cc1ccc(SC2CCN(C(=O)C3CCC(=O)N(C4CC4)C3)CC2)cc1 (stereo not drawn) | - | - | - | - | ? | 49
C[C@]12CC[C@@H](O)CC1CCC1C2CC[C@]2(C)C(=O)CC[C@@H]12 (stereo partly drawn) | . | - | . | - | . | .
SMILES | Pf growth 48h | NS1 function inh | Cycloheximide cs | FBPA Giardia inh | Pf growth 96h | Shiga toxin inh
Brc1ccc(-c2nnc(-c3cccc(Br)c3)o2)cc1 | ? | ? | - | - | ? | -
O=C(N/N=C/c1cccnc1)c1cccc(F)c1 | - | - | 20 | - | ? | 23
CNS(=O)(=O)c1ccc(C(C)(C)C)cc1 | - | - | - | - | - | -
O=C(CC12CC3CC(CC(Br)(C3)C1)C2)NC1CCCC1 | - | - | - | - | - | -
CCC(=O)c1ccc(N2CCCCCC2)c(F)c1 | - | - | 35.0 | - | - | 54.1
Cc1ccccc1N1CCN(C2CCCN(C(=O)CCc3c(C)noc3C)C2)CC1 (stereo not drawn) | ? | - | - | - | - | -
O=C(N/N=C\c1cccc(OC(=O)c2ccco2)c1)c1ccc2c(c1)OCO2 | - | - | 32.5 | - | - | 50.4
O=C(O/N=C1/CCCc2occc21)c1ccccc1 | - | - | 26 | - | ? | 54
CCCS(=O)(=O)n1nc(-c2ccc(Br)cc2)cc1N | - | - | - | - | - | -
CCOC(=O)c1cc(-c2ccccc2C)nn1CC1CC(c2ccc(OC)cc2)=NO1 (stereo not drawn) | - | . | . | . | ? | .
O=C(COc1cc(Cl)ccc1Cl)N1CCNC1=O | ? | . | . | . | - | .
CN(C)Cc1c(C(=O)Nc2ccccc2)[nH]c2ccccc12 | 2.9µM | . | . | . | 9.3µM | .
O=C(COc1ccc2c(c1)OCO2)Nc1nncs1 | - | - | 18 | - | - | -
O=S(=O)(CCSc1ccccn1)c1nc2ccccc2s1 | ? | - | 19.6 | - | 1.65µM | -
COc1ccc(S(=O)(=O)Nc2cc(Sc3ncn[nH]3)c(O)c3ccccc23)cc1 | . | - | - | 0.56µM | 2.9µM | -
Cc1cccc(C)c1NC(=O)C1(N(Cc2ccco2)C(=O)Cn2nnnc2N)CCCCC1 | - | - | - | - | 6.57µM | -
O=C(c1ccco1)N1CCN(S(=O)(=O)c2ccccc2[N+](=O)[O-])CC1 | ? | - | - | - | - | -
O=S(=O)(c1ccc2c(c1)OCCO2)N1CCN(S(=O)(=O)c2c(F)cccc2F)CC1 | . | . | - | . | . | -
O=C1OCc2cccc3cccc1c23 | - | - | - | . | - | -
CCn1c(CC(=O)Nc2ccc(F)cc2)nnc1SCC(=O)Nc1nncs1 | - | - | - | - | - | -
CCCCn1c(N)c(N(C)C(=O)c2ccc(-n3cccn3)cc2)c(=O)[nH]c1=O | - | . | . | . | - | .
CCN1CCN(C(=O)c2ccc(-c3nc4ccccc4s3)s2)CC1 | - | . | 42 | - | - | 103
O=C(Nc1ccncc1)c1sc2ccccc2c1Cl | - | . | 25.9 | - | ? | 71.8
CCOC(=O)C1CCN(S(=O)(=O)c2ccc(-c3nc4ccccc4s3)s2)CC1 | - | - | 45 | - | ? | 69
COc1ccc(-c2ccc(SCc3cccnc3)nn2)cc1OC | - | . | 19 | - | ? | -
SMILES | Pf growth 48h | NS1 function inh | Cycloheximide cs | FBPA Giardia inh | Pf growth 96h | Shiga toxin inh
CCOc1ccccc1/C=C(/NC(=O)c1ccccc1)C(=O)NC(C)c1ccccc1 (stereo not drawn) | - | - | - | - | 10µM | -
Cn1nccc1C(=O)N1CCN(c2ccccc2F)CC1 | - | - | - | . | - | -
COc1ccc(S(=O)(=O)NCC(c2cccnc2)N2CCN(c3ccc(F)cc3)CC2)cc1C (stereo not drawn) | 4.7µM | - | - | - | - | -
N#C/C(=C\c1ccc[nH]1)C(=O)Nc1ccccc1F | - | - | 34 | . | - | 74
CCOc1ccc(C(C)NC(=O)Cc2ccccc2)cc1OCC (stereo not drawn) | 2.3µM | - | - | - | 2.1µM | -
COc1ccc(OCCSc2nnc(Cc3cccc4ccccc34)n2N)cc1 | - | - | - | - | ? | -
Cc1ccccc1-c1nc(P(=O)(c2ccccc2)c2ccccc2)c(N2CCOCC2)o1 | 15µM | - | - | - | ? | -
NCCC1([N+](=O)[O-])CCNCC1 | . | - | . | . | . | .
